# Reference: the supplement of paper PMC11732987, “Enantioselective OTUD7B fragment discovery through chemoproteomics screening and high-throughput optimisation” (Communications Chemistry, 2025)
# A number with no mark means an inactive call.
# Legend:
# Assay in all cases: log2 ratio of Biotin-Ahx-Ub-VS probe labelling (fragment/DMSO); higher = less target engagement (more negative = stronger competition), active = hit call of the paper (q ≤ 0.05, log2 ratio ≤ -1)
# Settings in all cases: compound concentration: 200 uM; treatment time: 3 h
# USP19 = biological target: T1, USP19 (UniProt O94966)
# T1 sequence (whole entry): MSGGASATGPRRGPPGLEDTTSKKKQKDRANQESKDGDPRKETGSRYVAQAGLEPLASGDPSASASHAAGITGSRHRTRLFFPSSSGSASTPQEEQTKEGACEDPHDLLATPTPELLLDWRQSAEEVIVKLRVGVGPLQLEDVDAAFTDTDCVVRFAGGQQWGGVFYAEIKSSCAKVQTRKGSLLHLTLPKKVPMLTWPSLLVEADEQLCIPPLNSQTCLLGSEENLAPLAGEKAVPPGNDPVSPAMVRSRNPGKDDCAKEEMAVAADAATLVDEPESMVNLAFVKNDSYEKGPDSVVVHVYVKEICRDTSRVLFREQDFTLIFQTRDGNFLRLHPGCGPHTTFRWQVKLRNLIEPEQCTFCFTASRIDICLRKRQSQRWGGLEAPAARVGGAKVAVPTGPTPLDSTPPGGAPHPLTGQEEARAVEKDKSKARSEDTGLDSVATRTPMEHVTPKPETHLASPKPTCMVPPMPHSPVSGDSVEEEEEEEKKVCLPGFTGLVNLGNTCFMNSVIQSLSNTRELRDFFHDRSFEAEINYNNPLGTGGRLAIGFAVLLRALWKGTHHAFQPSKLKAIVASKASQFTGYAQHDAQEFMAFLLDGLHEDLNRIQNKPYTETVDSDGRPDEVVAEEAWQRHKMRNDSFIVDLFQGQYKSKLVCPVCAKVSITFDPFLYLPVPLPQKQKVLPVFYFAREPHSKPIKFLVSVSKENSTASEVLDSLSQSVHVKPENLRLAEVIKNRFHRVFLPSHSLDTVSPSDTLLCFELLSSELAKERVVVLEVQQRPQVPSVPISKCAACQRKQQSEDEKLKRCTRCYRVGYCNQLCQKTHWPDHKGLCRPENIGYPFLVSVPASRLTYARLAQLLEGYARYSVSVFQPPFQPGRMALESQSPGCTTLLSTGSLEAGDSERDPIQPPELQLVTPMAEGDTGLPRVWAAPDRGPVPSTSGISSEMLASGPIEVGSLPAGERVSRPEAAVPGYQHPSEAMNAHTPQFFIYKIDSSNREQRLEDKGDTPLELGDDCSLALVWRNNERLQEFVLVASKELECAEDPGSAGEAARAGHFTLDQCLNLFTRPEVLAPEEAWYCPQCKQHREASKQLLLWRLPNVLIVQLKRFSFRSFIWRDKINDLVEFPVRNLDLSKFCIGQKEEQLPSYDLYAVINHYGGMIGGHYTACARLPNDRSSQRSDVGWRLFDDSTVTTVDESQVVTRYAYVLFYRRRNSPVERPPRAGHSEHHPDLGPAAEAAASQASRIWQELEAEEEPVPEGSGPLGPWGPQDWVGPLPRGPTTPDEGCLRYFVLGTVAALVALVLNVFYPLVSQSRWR
# Outline: (§1)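 Each value is an average log2 ratio of fragment to vehicle, tested by unpaired t-test. The underlying Spectronaut label-free quantities were global-median-normalised, and only proteins with ≥2 unique peptides were included. Triplicate HEK293T lysate samples (495 µg) were exposed to fragment at 200 µM or vehicle for 3 h, then to Biotin-Ahx-Ub-VS at 0.5 µM final for 1 h, before NeutrAvidin enrichment of labelled DUBs, LysC and trypsin digestion, and diaPASEF LC-MS/MS.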
# USP22 = biological target: T2, USP22 (UniProt Q9UPT9)
# T2 sequence (whole entry): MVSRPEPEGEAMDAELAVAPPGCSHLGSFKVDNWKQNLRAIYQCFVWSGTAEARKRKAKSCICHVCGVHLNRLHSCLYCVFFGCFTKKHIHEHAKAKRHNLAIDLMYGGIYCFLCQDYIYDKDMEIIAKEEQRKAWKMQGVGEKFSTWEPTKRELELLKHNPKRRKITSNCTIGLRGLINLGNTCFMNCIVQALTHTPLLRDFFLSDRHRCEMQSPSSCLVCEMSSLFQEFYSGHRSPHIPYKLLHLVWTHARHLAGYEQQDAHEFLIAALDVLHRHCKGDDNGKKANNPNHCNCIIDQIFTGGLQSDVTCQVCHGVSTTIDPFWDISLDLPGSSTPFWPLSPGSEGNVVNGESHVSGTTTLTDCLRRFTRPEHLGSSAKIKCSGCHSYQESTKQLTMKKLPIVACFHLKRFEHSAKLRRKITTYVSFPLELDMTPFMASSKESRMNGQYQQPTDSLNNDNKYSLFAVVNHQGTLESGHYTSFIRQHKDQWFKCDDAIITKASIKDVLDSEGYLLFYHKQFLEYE
# Outline: as §1
# USP24 = USP24 (UniProt Q9UPU5)
# Sequence of USP24 (Q9UPU5 whole entry): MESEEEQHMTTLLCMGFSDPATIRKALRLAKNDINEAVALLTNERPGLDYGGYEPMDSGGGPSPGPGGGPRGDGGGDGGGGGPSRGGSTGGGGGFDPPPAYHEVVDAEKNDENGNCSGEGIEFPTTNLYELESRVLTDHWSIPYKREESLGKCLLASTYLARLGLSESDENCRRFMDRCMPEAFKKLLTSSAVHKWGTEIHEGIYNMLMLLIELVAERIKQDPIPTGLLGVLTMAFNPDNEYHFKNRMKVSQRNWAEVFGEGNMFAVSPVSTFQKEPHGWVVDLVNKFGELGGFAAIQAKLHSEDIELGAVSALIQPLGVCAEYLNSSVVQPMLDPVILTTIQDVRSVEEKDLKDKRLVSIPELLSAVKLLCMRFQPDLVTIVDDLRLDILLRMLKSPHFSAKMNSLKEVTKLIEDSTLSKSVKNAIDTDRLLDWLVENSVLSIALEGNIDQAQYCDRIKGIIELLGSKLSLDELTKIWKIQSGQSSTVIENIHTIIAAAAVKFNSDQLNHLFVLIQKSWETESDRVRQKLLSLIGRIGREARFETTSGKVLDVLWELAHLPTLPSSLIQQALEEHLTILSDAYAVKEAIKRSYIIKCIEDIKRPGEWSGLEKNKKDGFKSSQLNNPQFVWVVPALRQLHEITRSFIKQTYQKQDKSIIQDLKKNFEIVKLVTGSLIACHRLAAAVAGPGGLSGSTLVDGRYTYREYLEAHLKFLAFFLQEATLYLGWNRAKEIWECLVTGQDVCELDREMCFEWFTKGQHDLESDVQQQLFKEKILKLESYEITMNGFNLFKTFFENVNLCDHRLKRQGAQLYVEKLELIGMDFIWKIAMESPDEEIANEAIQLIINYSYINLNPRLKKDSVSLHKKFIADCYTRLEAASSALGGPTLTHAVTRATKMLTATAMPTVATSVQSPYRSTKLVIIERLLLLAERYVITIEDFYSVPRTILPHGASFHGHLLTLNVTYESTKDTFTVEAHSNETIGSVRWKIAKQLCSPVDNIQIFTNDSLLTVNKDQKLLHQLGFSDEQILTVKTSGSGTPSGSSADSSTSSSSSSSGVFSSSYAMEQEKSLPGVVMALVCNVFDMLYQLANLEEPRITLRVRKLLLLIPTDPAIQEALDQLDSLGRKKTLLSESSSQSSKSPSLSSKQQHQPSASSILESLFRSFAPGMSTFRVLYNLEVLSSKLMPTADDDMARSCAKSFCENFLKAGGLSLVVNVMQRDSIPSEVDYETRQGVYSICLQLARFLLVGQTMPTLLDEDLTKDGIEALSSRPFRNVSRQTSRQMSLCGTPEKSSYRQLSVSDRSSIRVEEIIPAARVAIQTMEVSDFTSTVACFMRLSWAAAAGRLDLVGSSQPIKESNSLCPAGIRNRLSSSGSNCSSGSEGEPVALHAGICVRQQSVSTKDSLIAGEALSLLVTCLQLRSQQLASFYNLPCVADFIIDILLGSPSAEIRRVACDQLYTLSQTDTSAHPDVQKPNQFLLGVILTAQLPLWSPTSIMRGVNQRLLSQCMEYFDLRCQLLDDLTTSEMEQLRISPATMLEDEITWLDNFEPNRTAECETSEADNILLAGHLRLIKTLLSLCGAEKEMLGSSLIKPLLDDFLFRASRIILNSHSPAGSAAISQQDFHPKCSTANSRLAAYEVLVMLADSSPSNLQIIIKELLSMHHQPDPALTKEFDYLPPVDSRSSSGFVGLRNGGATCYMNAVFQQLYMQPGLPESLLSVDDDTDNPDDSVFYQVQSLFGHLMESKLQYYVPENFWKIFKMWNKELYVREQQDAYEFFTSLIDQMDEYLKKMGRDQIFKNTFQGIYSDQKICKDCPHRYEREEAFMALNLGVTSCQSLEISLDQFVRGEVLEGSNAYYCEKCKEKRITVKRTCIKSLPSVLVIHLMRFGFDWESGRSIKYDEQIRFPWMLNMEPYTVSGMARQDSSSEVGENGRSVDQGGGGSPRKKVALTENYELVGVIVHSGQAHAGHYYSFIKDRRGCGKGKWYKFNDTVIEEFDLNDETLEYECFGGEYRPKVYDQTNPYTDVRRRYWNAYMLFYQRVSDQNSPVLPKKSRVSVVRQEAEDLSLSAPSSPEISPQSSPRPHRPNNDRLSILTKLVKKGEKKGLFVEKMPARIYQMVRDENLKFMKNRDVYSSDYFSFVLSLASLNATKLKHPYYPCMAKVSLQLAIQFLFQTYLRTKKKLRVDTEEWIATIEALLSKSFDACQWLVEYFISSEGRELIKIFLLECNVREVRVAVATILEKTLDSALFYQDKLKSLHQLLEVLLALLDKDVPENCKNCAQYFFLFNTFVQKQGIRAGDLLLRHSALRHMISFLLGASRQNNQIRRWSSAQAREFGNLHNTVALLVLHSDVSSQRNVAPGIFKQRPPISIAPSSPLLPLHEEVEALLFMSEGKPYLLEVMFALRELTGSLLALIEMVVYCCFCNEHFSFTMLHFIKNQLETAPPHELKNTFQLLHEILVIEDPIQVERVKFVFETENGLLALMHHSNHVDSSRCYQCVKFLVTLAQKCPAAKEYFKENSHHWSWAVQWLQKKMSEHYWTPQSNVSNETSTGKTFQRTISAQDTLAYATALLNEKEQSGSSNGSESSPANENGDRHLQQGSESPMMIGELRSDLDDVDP
# Outline: as §1
# USP25 = biological target: T3, USP25 (UniProt Q9UHP3)
# T3 sequence (whole entry): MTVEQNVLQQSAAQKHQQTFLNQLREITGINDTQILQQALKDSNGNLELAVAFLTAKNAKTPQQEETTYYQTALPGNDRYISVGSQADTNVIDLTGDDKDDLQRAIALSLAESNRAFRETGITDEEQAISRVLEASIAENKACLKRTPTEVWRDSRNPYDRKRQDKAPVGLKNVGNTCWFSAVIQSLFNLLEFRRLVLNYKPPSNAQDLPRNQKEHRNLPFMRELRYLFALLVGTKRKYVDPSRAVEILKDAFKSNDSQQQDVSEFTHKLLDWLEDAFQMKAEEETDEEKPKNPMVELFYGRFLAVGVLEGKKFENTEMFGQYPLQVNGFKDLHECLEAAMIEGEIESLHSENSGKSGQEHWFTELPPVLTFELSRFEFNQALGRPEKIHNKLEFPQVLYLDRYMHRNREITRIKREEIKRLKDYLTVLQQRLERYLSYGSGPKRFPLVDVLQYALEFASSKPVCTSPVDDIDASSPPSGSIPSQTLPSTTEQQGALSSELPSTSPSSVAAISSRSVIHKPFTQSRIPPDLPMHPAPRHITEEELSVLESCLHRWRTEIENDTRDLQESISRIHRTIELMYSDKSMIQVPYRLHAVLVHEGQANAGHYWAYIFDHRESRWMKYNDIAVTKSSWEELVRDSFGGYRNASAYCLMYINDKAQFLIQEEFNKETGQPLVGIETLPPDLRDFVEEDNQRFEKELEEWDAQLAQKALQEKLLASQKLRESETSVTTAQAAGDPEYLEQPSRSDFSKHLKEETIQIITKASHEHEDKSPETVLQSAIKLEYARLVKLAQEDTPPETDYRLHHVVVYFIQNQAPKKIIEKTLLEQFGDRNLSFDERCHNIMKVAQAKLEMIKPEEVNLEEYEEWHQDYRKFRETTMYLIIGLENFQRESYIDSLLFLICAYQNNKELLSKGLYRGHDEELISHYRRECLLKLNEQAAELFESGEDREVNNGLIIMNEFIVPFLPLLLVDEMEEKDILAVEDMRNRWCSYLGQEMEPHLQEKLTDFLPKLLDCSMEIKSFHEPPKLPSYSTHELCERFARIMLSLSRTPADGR
# Outline: as §1
# USP28 = biological target: T4, USP28 (UniProt Q96RU2)
# T4 sequence (whole entry): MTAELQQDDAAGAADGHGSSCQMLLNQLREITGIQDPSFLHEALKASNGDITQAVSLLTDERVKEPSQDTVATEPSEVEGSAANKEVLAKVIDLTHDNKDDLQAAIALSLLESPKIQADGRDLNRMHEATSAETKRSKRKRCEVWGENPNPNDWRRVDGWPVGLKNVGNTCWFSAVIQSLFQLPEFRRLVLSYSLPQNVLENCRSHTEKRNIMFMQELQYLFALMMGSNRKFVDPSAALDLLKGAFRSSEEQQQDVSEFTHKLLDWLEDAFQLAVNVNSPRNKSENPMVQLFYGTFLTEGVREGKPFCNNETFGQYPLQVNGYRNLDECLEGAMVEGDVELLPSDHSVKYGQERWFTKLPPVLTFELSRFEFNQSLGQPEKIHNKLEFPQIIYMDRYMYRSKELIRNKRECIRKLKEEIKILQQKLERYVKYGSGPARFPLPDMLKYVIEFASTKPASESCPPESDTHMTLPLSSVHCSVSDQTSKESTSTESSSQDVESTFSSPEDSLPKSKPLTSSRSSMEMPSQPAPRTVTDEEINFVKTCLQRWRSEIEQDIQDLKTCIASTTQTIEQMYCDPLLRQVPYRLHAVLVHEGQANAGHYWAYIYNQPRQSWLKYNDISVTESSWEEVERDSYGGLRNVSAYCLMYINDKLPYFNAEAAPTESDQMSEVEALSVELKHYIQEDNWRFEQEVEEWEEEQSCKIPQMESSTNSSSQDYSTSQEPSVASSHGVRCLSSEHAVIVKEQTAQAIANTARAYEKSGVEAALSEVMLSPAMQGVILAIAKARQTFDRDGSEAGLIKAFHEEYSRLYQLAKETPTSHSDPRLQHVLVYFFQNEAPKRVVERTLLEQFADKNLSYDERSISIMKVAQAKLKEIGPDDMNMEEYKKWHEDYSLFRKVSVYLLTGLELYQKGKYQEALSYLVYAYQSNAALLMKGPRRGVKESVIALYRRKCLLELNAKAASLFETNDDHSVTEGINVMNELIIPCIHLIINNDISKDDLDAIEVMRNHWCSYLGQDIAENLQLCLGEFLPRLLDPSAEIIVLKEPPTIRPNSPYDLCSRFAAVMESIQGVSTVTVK
# Outline: as §1
structure (smiles),measurement,setting,value
CC1Cc2ccccc2N1C(=O)CCl (stereo not given),log2 ratio of Biotin-Ahx-Ub-VS probe labelling,USP19,-0.643
same,log2 ratio of Biotin-Ahx-Ub-VS probe labelling,USP22,-0.161
same,log2 ratio of Biotin-Ahx-Ub-VS probe labelling,USP24,-1.61 (active)
same,log2 ratio of Biotin-Ahx-Ub-VS probe labelling,USP25,-0.876
same,log2 ratio of Biotin-Ahx-Ub-VS probe labelling,USP28,-0.929
